# Laboratory results: the supplement of paper PMC7411640
# Counter-ions that a name gives are not always drawn.
# Test system: MDA-MB-468
# Test: phospho-S6 immunofluorescence (DAPI-normalised), per-plate z-score; higher = higher phospho-S6 signal (less pathway suppression)
# Conditions: 24 h
# Method: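 GPCR-targeted compound library (MedChemExpress HY-L006) tested on MDA-MB-468 PTEN-null TNBC cells in 384-well plates at 0.1, 1 or 10 uM, combined with vehicle, GDC0941 450 nM or lapatinib 1 uM, for 24 h. Phospho-S6 (S240/244) immunofluorescence normalised to DAPI and expressed as a per-plate z-score; values are the mean of biological triplicates.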
SMILES,phospho-S6 immunofluorescence (z-score) (co-treatment: GDC0941 450 nM),phospho-S6 immunofluorescence (z-score) (co-treatment: lapatinib 1 uM),phospho-S6 immunofluorescence (z-score) (co-treatment: vehicle)
CN1N=C2CCN(C(=O)[C@@H](COCc3ccccc3)NC(=O)C(C)(C)N)C[C@@]2(Cc2ccccc2)C1=O [Capromorelin (Tartrate)] (compound 10 µM),-0.05,-0.67,-0.14
Cc1cc(Cn2cnc3c2CC(C(=O)O)N(C(=O)C(c2ccccc2)c2ccccc2)C3)ccc1N(C)C (centres undefined) (compound 10 µM),-0.71,0.17,0.29
O=C(N[C@@H]1CC[C@@H](c2cccc(F)c2F)CN(CC(F)(F)F)C1=O)N1CCC(n2c(=O)[nH]c3ncccc32)CC1 (compound 10 µM),0.18,0.53,-0.42
CN(C)CCOC(c1ccccc1)c1ccccc1.Cn1c(=O)c2[nH]c(Cl)nc2n(C)c1=O [Dimenhydrinate] (compound 10 µM),-1.22,0.01,-0.02
COc1cc(C(=O)N(CCCc2ccccc2)Cc2ccc(CC(=O)O)cc2)cc(OC)c1C (compound 10 µM),-0.21,0.49,-0.17
CC(=O)OCC(=O)[C@@]1(O)CC[C@H]2[C@@H]3CCC4=CC(=O)CC[C@]4(C)[C@H]3C(=O)C[C@@]21C [Cortisone (acetate)] (compound 10 µM),0.51,1.06,0.93
OCCOCCN1CCN(C(c2ccccc2)c2ccccc2)CC1 [Decloxizine (dihydrochloride)] (compound 10 µM),0.55,-0.6,-0.19
CCCSc1nc(N[C@@H]2C[C@H]2c2ccc(F)c(F)c2)c2nnn([C@@H]3C[C@H](OCCO)[C@@H](O)[C@H]3O)c2n1 [Ticagrelor] (compound 10 µM),-1.29,0.02,1.13
C[C@H](Nc1cc(NS(=O)(=O)N2CCC2)nc(SCc2cccc(F)c2F)n1)[C@@H](O)CO (compound 10 µM),-1.17,-0.3,-0.77
CN(C)CCC(c1ccccc1)c1ccccn1 (centres undefined) [Pheniramine (Maleate)] (compound 10 µM),0.09,0.78,-0.37
CC(=O)OCC(=O)[C@@]1(O)CC[C@H]2[C@@H]3CCC4=CC(=O)CC[C@]4(C)[C@H]3[C@@H](O)C[C@@]21C [Hydrocortisone (acetate)] (compound 10 µM),-0.25,1.4,-0.24
Fc1ccc(-c2cncc(CN3CCN(c4cccc5c4OCCO5)CC3)c2)cc1 [Adoprazine] (compound 10 µM),-2.84,-1.05,-2.49
COc1cc(NC(=O)CCN2CCC(OC(=O)Nc3ccccc3-c3ccccc3)CC2)c(Cl)cc1CNC[C@H](O)c1ccc(O)c2[nH]c(=O)ccc12 [Batefenterol] (compound 10 µM),-3.26,-4.13,0.38
CCN(CCCc1ccccc1)CCCc1ccccc1 [Alverine (citrate)] (compound 10 µM),-0.52,-1.04,0.02
COc1cc(N)cn[n+]1-c1ccccc1 [Amezinium (methylsulfate)] (compound 10 µM),-0.21,1.19,0.03
COc1ccc(CNC(=O)c2cc(-c3cncc(C)c3)ncc2-c2nccs2)nc1OC (compound 10 µM),-0.61,-0.5,0.26
COC1CCC(C(=O)c2ccc3nc4c(cc3c2)CCCO4)CC1 (centres undefined) (compound 10 µM),-0.83,0.85,0.02
CC(C)c1noc(N2CCC(COc3ccc(-c4ccc(S(C)(=O)=O)cc4)nc3)CC2)n1 (compound 10 µM),-2.9,-4.91,-6.22
C[C@]12C=CC(=O)C=C1CC[C@@H]1[C@@H]2[C@@H](O)C[C@@]2(C)[C@H]1CC[C@]2(O)C(=O)CO [Prednisolone] (compound 10 µM),0.01,1.18,0.05
Cc1cccn2c(=O)c(-c3nnn[nH]3)cnc12 [Pemirolast (potassium)] (compound 10 µM),-0.3,-0.65,-1.33
CN1CC2c3ccccc3Oc3ccc(Cl)cc3C2C1 (centres undefined) [Asenapine (maleate)] (compound 10 µM),0.37,-1.57,-0.61
CC(C)OC(=O)CCC/C=C\C[C@@H]1[C@@H](CC[C@@H](O)CCc2ccccc2)[C@H](O)C[C@@H]1O [Latanoprost] (compound 10 µM),0.61,-0.08,-0.18
O=C(C[S+]([O-])Cc1ccco1)NC/C=C\COc1cc(CN2CCCCC2)ccn1 (centres undefined) [Lafutidine] (compound 10 µM),-0.67,0.02,-0.32
NCCCC[C@H](NC(=O)[C@@H]1CCCN1C(=O)[C@@H]1CSSC[C@H](NC(=O)CNC(=O)CNC(=O)CN)C(=O)N[C@@H](Cc2ccc(O)cc2)C(=O)N[C@@H](Cc2ccccc2)C(=O)N[C@@H](CCC(N)=O)C(=O)N[C@@H](CC(N)=O)C(=O)N1)C(=O)NCC(N)=O [Terlipressin] (compound 10 µM),0.05,0.98,0.08

SMILES,phospho-S6 immunofluorescence (z-score) (co-treatment: GDC0941 450 nM),phospho-S6 immunofluorescence (z-score) (co-treatment: lapatinib 1 uM),phospho-S6 immunofluorescence (z-score) (co-treatment: vehicle)
CN1CCN(C2=Nc3cc(Cl)ccc3Nc3ccccc32)CC1 [Clozapine] (compound 10 µM),-0.16,-0.32,-0.32
Cc1noc(-c2ccc(-c3ccc(CC(=O)O)cc3)cc2)c1NC(=O)O[C@H](C)c1ccccc1 (compound 10 µM),0.62,1.57,0.63
CCCCC(=O)N(Cc1ccc(-c2ccccc2-c2nnn[nH]2)cc1)[C@H](C(=O)O)C(C)C [Valsartan] (compound 10 µM),0.04,0.5,0.13
CCC(=O)O[C@]1(C(=O)SCF)[C@H](C)C[C@H]2[C@@H]3C[C@H](F)C4=CC(=O)C=C[C@]4(C)[C@@]3(F)[C@@H](O)C[C@@]21C [Fluticasone (propionate)] (compound 10 µM),0.26,-0.29,-0.43
CN(C)C(=O)CCSC(SCCC(=O)O)c1cccc(/C=C/c2ccc3ccc(Cl)cc3n2)c1 (centres undefined) [MK-571 (sodium salt)] (compound 10 µM),-0.65,0.9,1.28
CN(C)CCC(c1ccc(Cl)cc1)c1ccccn1 (centres undefined) [Chlorpheniramine (maleate)] (compound 10 µM),-5.85,-10.5,-8.97
C[N+]1(C)[C@@H]2C[C@@H](OC(=O)C(O)(c3cccs3)c3cccs3)C[C@H]1[C@@H]1O[C@@H]12 [Tiotropium (Bromide)] (compound 10 µM),-0.58,0.42,-0.69
NC1=NCC2c3ccccc3Cc3ccccc3N12 (centres undefined) [Epinastine] (compound 10 µM),-0.05,-0.81,0.35
CN(C)CCCN1c2ccccc2Sc2ccc(C(F)(F)F)cc21 [Triflupromazine (hydrochloride)] (compound 10 µM),-0.42,-2.74,2.53
CCC(=O)NCC[C@@H]1CCc2ccc3c(c21)CCO3 [Ramelteon] (compound 10 µM),-0.04,-0.4,0.21
CCC/N=C1\S/C(=C\c2ccc(OC[C@H](O)CO)c(Cl)c2)C(=O)N1c1ccccc1C [Ponesimod] (compound 10 µM),-0.8,0.52,1.07
COc1ccc(-c2oc3c(CC=C(C)C)c(O)cc(O)c3c(=O)c2O[C@@H]2O[C@@H](C)[C@H](O)[C@@H](O)[C@H]2O)cc1 [Baohuoside I] (compound 10 µM),-5.72,-5.94,-7.08
O=C(O)CCCN1CCC(O[C@@H](c2ccc(Cl)cc2)c2ccccn2)CC1 [Bepotastine (Beslilate)] (compound 10 µM),-0.72,-0.17,0.56
CN1[C@@H]2CC[C@H]1C[C@@H](OC(=O)C(O)c1ccccc1)C2 (some centres undefined) [Homatropine (Bromide)] (compound 10 µM),-0.26,0.08,0.37
N=C(N)NCCC[C@H](NC(=O)[C@H](Cc1ccccc1)NC(=O)[C@@H]1CCCN1C(=O)[C@H](CO)NC(=O)[C@H](Cc1ccccc1)NC(=O)CNC(=O)[C@@H]1CCCN1C(=O)[C@@H]1CCCN1C(=O)[C@@H](N)CCCNC(=N)N)C(=O)O [Bradykinin] (compound 10 µM),-0.14,0.5,-0.36
C=CCN1CCCC1CNC(=O)c1cc(S(N)(=O)=O)cc(OC)c1OC (centres undefined) [Veralipride] (compound 10 µM),-0.02,1.05,0.08
c1cnc(NCc2ccc(CNc3ncccn3)cc2)nc1 (compound 10 µM),-0.12,-0.26,-0.11
Cc1nccn1CC1CCc2c(c3ccccc3n2C)C1=O (centres undefined) [Ondansetron (hydrochloride dihydrate)] (compound 10 µM),0.11,-0.58,0.16
NC(=O)c1ccc[n+]([O-])c1 [Nicotinamide N-oxide] (compound 10 µM),0.09,0.22,-0.26
COC(=O)CCc1ccc(OCC(O)CNC(C)C)cc1 (centres undefined) [Esmolol (hydrochloride)] (compound 10 µM),1.52,0.09,-0.19
CN1CCc2cc(Cl)c(O)cc2[C@@H](c2ccccc2)C1 (compound 10 µM),-0.98,-1.63,0.1
CCCC(=O)OC(CNC(C)(C)C)COc1nsnc1N1CCOCC1 (racemic) [(RS)-Butyryltimolol] (compound 10 µM),0.09,-0.58,-0.47
CN(C)CC/C=C1/c2ccccc2COc2ccc(CC(=O)O)cc21 [Olopatadine (hydrochloride)] (compound 10 µM),0.01,0.08,-0.35
CC1(C)O[C@@H]2C[C@H]3[C@@H]4CCC5=CC(=O)C=C[C@]5(C)[C@H]4[C@@H](O)C[C@]3(C)[C@]2(C(=O)CO)O1 [Desonide] (compound 10 µM),-0.1,0.54,1.16
